# From PubChem
# This excerpt belongs to a sample that is enriched for hits.
# Giardia FBPA inh = Giardia lamblia aldolase inhibition. A8B2U2. purified Giardia FBPA. Potency, µM (top dose mostly 59.6 µM), inactives show at the top dose activity, negative = inhibition, most hits filed as inhibitors. hit rate 0.71% among 290,000; also: potency is read from the fitted curve at half-maximal effect; % is scaled to controls: 0 for no effect and ±100 for the full control effect; nearly all actives have a fitted effect of over 55% in size
# Target sequence (A8B2U2 whole entry, looked up): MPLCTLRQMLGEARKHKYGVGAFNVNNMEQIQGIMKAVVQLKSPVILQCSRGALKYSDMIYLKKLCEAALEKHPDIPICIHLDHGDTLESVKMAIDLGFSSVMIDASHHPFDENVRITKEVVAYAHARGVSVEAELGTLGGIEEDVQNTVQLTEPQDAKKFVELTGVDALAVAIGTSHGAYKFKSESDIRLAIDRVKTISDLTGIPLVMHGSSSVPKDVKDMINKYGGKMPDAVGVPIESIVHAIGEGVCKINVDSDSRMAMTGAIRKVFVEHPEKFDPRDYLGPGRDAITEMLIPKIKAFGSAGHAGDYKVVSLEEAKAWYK
#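 40 nM FBPA preincubated 10 min at RT with compound (up to 57.5 uM final), then substrate plus GAPDH/TPI/NAD/arsenate coupling and diaphorase/resazurin added. Fluorescence read after 20 min at RT, 525/598 nm.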
# Cycloheximide cs = counter-screen for Shiga toxin inhibitors: cycloheximide protein synthesis inhibition; hit rate 12% among 300,000; cell reporter, cycloheximide protein synthesis inhibition counterscreen; max response, %; in the data active = max response mostly above about 13%, no sharp cut-off; inactive = mostly below about 14%; also: read at 38.3 µM for the half of the compounds with a filed dose; 0% is about no effect
# TbPYK inhibitor = T. brucei pyruvate kinase inhibition; Potency, µM (top dose mostly 76.8 µM), for inactives: top-dose activity, negative = inhibition, actives largely listed as inhibitors; hit rate 0.12% among 410,000; Q57TT1; AID 624173; TbPYK enzyme, Kinase-Glo Plus ATP luminescence, 45 min; also: potency is read from the fitted curve at half-maximal effect; % is scaled to controls: 0 for no effect and ±100 for the full control effect; nearly all actives have a fitted effect of over 50% in size
#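 Readout: single end-point luminescence (Kinase-Glo Plus, 10 min). Reaction conditions were TbPYK/substrate plus 130 uM ADP, 45 min at RT, pH 7.2 TEA buffer. No-enzyme wells served as controls, and data were normalized before concentration-response fitting.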
# LmPK inh = inhibitors of Leishmania mexicana pyruvate kinase; purified LmPK, Kinase-Glo ATP luminescence, 1 h; Potency, µM (top dose mostly 57.5 µM), inactives show top-dose activity change, negative = inhibition, hits mostly inhibitors; hit rate 0.37% among 290,000; AID 1721; also: potency is read from the fitted curve at half-maximal effect; % is scaled to controls: 0 for no effect and ±100 for the full control effect
#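 Pyruvate kinase activity monitored as ATP production (luciferase luminescence). Conditions: 0.1 nM enzyme, 0.5 mM PEP, 0.1 mM ADP, 1 h, RT; normalized against uninhibited and no-enzyme wells.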
# RE007 growth inh = less growth of the S. pombe RE007 Vpr strain | S. pombe RE007 Vpr strain, BacTiter-Glo ATP luminescence, 24 h | Potency, µM (top dose mostly 92.2 µM), inactives show at the highest dose activity change, negative = less growth, most hits filed as inhibitors | hit rate 0.21% among 360,000; active = well fitted falling curve with a large enough effect; inconclusive = small, poorly fitted or top-dose-only effect; inactive = no such curve, though single readings can be large or run the other way; also: potency is read from the fitted curve at half-maximal effect; % is scaled to controls: 0 for no effect and ±100 for the full control effect; nearly all actives have a fitted effect of over 50% in size
#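 Fission yeast strain RE007, carrying one chromosomally integrated HIV-1 vpr copy, was seeded at OD 0.01 in PMG+AL medium with 23 nL pinned compound. After 24 h at 30 °C and 99% humidity, viability was read by BacTiter-Glo luminescence.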
# Shiga inhibitor = inhibitors of Shiga toxin in Vero cells; AID 2315; inhibition, % at 38.7 µM; Vero cells, Shiga toxin protein synthesis inhibition reporter; hit rate 9.2% among 290,000; in the data active = inhibition mostly above about 28%, no sharp cut-off; inactive = mostly below about 43%; also: 0% is about no effect
# Active calls of the source: *; ? = inconclusive; . = not tested or not shown; [ ] = dose if it differs, or a comment. Unless noted, calls follow the shape of the dose curve; as a rule, active = well fitted curve in the direction sought with a large enough effect; inconclusive = small, poorly fitted or top-dose-only effect, or another doubt; inactive = no such curve, though single readings can be large; an effect the other way counts as inactive or inconclusive.
SMILES,Giardia FBPA inh,Cycloheximide cs,TbPYK inhibitor,LmPK inh,RE007 growth inh,Shiga inhibitor
CCOC(=O)c1cnc(SCc2ccc(C(C)(C)C)cc2)nc1N,0%,-1,-24%,7%,-6%,-12
CS(=O)(=O)N1CCN(c2nc3ccccc3s2)CC1,0%,12*,-2%,1%,-9%,11
COCC(C)NC(=O)COCc1cc(-c2ccc3c(c2)OCO3)on1 (configuration not stated),0%,-3,6%,10%,-7%,-6
Nc1ccc(Cl)cc1,.,.,-3%[157 µM],.,.,.
Cc1ccc(-c2cc3c(N=O)c4ccccc4c-3n[nH]2)cc1,0%,-1,2%,-20%,38%,1
COc1ccc(/C(N)=N/OC(=O)C2CCCCC2)cc1,.,43*,-8%,-4%,-3%,136*
CN(C)N=Nc1ccc(S(N)(=O)=O)cc1,3%,-4,-1%,0%,-18%,-6
Cc1ccc(OCC(=O)Nc2cccnc2Cl)cc1C,-1%,18*,2%,-1%,22%,58*
COc1cc(OC)c(NC(=O)c2ccccc2F)cc1Cl,0%,4,2%,1%,0%,31
CC(=O)c1c(NCc2ccccc2)nc(=O)n(-c2ccccc2)c1C,-21%,24*,2%,-6%,-3%,54
CC(C)(C)NC(=O)c1ccccc1NC(=O)c1ccc2c(c1)OCO2,0%,-4,-11%,6%,-15%,-19
O=C(c1cccc([N+](=O)[O-])c1)N1c2nc(-c3ccco3)nn2C2(CCCCC2)[C@@H]2CCCC[C@@H]21,.,.,-6%,.,.,.
Cc1cccc(C(=O)Nc2ccc(O)cc2)c1,-14%,30*,2%,-22%,-2%,37
Cc1[nH]c(=O)c(C(=O)/C=C/c2ccccc2F)c2c1CCCC2,-14%,-3,6%,2%,2%,-14
Nc1nonc1-c1noc(CCCN2C(=O)c3ccccc3C2=O)n1,6%,112*,2%,0%,-1%,98*
O=C(CCC(=O)Nc1ccc(F)cc1)N/N=C/c1ccncc1,-10%,-3,-1%,12%[11.5 µM],-7%,-21
O=S(O)CO,-1%,-5,-2%,.,.,-6
Cc1ccsc1C(=O)OCC(=O)c1ccc[nH]1,.,.,2%,.,-13%,.
C=CCn1c(-c2cccc3ccccc23)n[nH]c1=S,-2%,-3,.,8.9µM*,3%[3.69 µM],-1
CC(=O)c1cc(C(=O)Nc2ccc3ccccc3c2)c(C)o1,1%,-3,-4%,-3%,3%,-3
CC/C(C)=N/N1C(=O)c2ccccc2NC1(C)CC (configuration not stated),6%,30*,-2%,1%,-17%,77*
COc1ccc2sc(NCc3ccccc3)nc2c1,15%,48*,3%,-5%,-13%,146*
Cc1cc(C(=O)Cn2nc(C(=O)O)c3ccccc3c2=O)c(C)n1-c1ccc(F)cc1,5%,49*,5%,1%,12%,155*
COc1ccc(C(=O)CNc2ccccc2CO)cc1,-9%,42*,-1%,3%,7%,111*
O=C1c2ccccc2C(=O)C1c1ccc(F)cc1,.,.,-3%,.,.,.
SMILES,Giardia FBPA inh,Cycloheximide cs,TbPYK inhibitor,LmPK inh,RE007 growth inh,Shiga inhibitor
O=C(COC(=O)Cc1ccsc1)Nc1ccc(Br)cc1F,.,.,-3%,.,?,.
Cc1ccc(C)c(NC(=S)c2nc3ccccc3s2)c1,16%,26*,-14%,-3%,-8%,42*
Cc1ccc(/C=N/NC(=O)c2cccnc2)o1,-1%,6,-7%,-1%,5%,-8
Cc1c(N=CC=Nc2c(C)n(C)n(-c3ccccc3)c2=O)c(=O)n(-c2ccccc2)n1C,2%,-2,.,-1%,.,-4
CN(C)C(=O)O/N=C(\N)COc1ccc(C(C)(C)C)cc1,4%,30*,4%,-3%,-39%,31
Cc1ccc(C)c(NC(=O)Cn2cc(C(=O)C3CCCCC3)c3ccccc32)c1,.,.,3%,.,.,.
O=C(CP(=O)(c1ccccc1)c1ccccc1)Nn1cnnc1,1%,49*,-7%,-6%,8%,99*
O=C(CCc1ccccc1)NCC(=O)N/N=C/c1ccc2c(c1)OCO2,2%,19*,4%,-8%,0%,53*
CC1CCC2C(=O)N(c3ccc(C(=O)NCc4ccccc4)cc3)C(=O)C2C1 (configuration not stated),3%,-4,-9%,7%,21%,14
C[C@@H]1CN([C@H](C)CO)C(=O)CCCn2nncc2CO[C@H]1CN(C)S(=O)(=O)c1ccccc1F,.,.,6%,.,14%,.
C/C(=N\NC(=O)c1ccccc1OCc1ccc(F)cc1)c1ccccn1,.,.,0%,.,-17%,.
O=C(O)Cn1cc(C(=O)c2ccco2)c2ccccc21,10%,-1,3%,8%,2%,19
CC(Oc1cccnc1[N+](=O)[O-])C(=O)Nc1ccc(Cl)cn1 (configuration not stated),.,.,2%,.,-4%,.
COc1ccccc1OCCSc1nc2ccc([N+](=O)[O-])cc2s1,-2%,10*,-7%,0%,-4%,-11
Cc1ccc(S(=O)(=O)Oc2cc(N)c3c(n2)CCC3)cc1,-3%,-2,-13%,-2%,10%,5
CN(C)c1ncc2ncc(=O)n(C3CC3)c2n1,2%,.,.,.,.,.
CC(C)c1ccc(NC(=O)Nc2cnccn2)cc1,.,61*,0%,-1%,9%,73*
COc1cccc(NC(=O)NCCCCc2ccccc2)c1,-1%,31*,5%,-2%,-11%,24
C=CCn1cnc2c(sc3nc(C)cc(C)c32)c1=O,0%,13,0%,-2%,2%,22
COc1ccc(CNc2nc3ccccc3n2C)c(OC)c1,-5%,40*,-17%,18µM*,-16%,82*
OC(CNC1CCCCC1)CON=C1CCSc2c(Cl)cccc21 (configuration not stated),.,.,15%,.,3%,.
COc1ccc2nc3c(cc2c1)c(NC(=O)c1cccs1)nn3CC(C)C,?,19*,-9%,3%,-14%,88*
Cc1ccccc1S(=O)(=O)Oc1ccc2ccc(O)cc2c1,-22%,32*,-2%,12%,0%,.
